{"source": "PubChem BioAssay", "note": "Values without a mark were called inactive. Activity calls are given as the source filed them.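 Rule for the calls, unless noted: active = inhibition above 50%; inactive = the rest.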"}
{"test": "antimalarial activity against Dd2 strain (AID 2302;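 active = growth inhibition above 50% at the single 2 µM test dose, taken to imply half-maximal potency below 2 µM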;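 note: 0% = DMSO untreated growth and 100% = chloroquine plus artemisinin killed control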)", "conditions": "P. falciparum Dd2 in RBCs, LDH growth readout, 72 h; at 2 µM; hits give high values"}
{"smiles": "COC(=O)C(Cc1ccccc1)NC(=O)NC1CCN(c2ccnc(Nc3ccc(F)cc3)n2)C1", "note": "(stereo not drawn)", "growth inhibition": "14%"}
{"smiles": "CCC[C@@H]([C@@H](Cc1ccc(C)s1)C(=O)N[C@@H](CNC(C)=O)C(=O)Nc1nccs1)N(O)C=O", "growth inhibition": "96% (active)"}
{"smiles": "N#Cc1ccc2c(c1)CCN(CCC1CCC(NC(=O)c3cc4cccc(Cl)c4[nH]3)CC1)CC2", "note": "(stereo not drawn)", "growth inhibition": "78% (active)"}
{"smiles": "CC(=O)c1cccc(NC(=O)NC2CCN(CCCCCNC(=O)/C=C/c3ccc(Cl)c(Cl)c3)CC2)c1", "growth inhibition": "1%"}
{"test": "human hepatoma cell viability loss – ATP luminescence, cytotoxicity control for P. falciparum antimalarial project, primary screen (AID 2303);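 note: 0% = DMSO wells and 100% = digitonin-killed cells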", "conditions": "HepG2 viability, 24-48 h, at 10 µM, hits give high values", "units": {"inhibition": "%"}}
{"smiles": "O=C(NCCCCN1CCC(c2c[nH]c3ccc(-c4ccccc4)cc23)CC1)c1ccc(-c2ccccc2)cc1", "inhibition": 48}
{"smiles": "O=C(CC1SC(N2N=C(c3cccs3)CC2c2ccccc2)=NC1=O)Nc1ccc(Cl)cc1", "note": "(stereo not drawn)", "inhibition": 18}
{"smiles": "N#Cc1cccc(NC(=O)c2cccc(S(=O)(=O)NC3CCN(CC4CCCCC4)C3)c2)c1", "note": "(stereo not drawn)", "inhibition": 29}
{"smiles": "CCOc1cc(C(C)C)ccc1N1CCN(CCCCNC(=O)c2ccc(NC(=O)c3ccc(Cl)cc3)cc2)CC1", "inhibition": 28}
{"smiles": "COc1ccccc1-c1cccc2c(NC(=O)Nc3ccc4nccc(N5CCN(C)CC5)c4c3)ccnc12", "inhibition": 3}
{"smiles": "C=C(C)Cn1cc(C2CCN(CCCCNC(=O)c3sc(-c4ccc(Cl)cc4Cl)nc3CO)CC2)c2ccccc21", "inhibition": 22}
{"smiles": "O=[N+]([O-])c1cccc(NC(=S)N2CCCN(Cc3ccc(C(F)(F)F)cc3)CC2)c1", "inhibition": 11}
{"smiles": "COc1ccc2nc(C)cc(NCc3cccc4ccccc34)c2c1", "inhibition": 28}
{"smiles": "O=C(Nc1ccc(Oc2ccccc2)cc1)N(CCN1CCCC1)Cc1ccc(-c2ccc(CN3CCNCC3)cc2)cc1", "inhibition": 48}
